Results reported in PubChem BioAssay (NCATS).
Results filed as inconclusive are left out. The source made the active and inactive calls. Calls follow the shape of the dose curve; as a rule, active = well fitted inhibition curve with a large enough effect; inconclusive = small, poorly fitted or top-dose-only effect; inactive = no such curve, though single readings can be large or run the other way.

Assay: S16 Schwann cell PMP22 intronic element firefly luciferase assay (AID 624032); also: nearly all actives have a fitted effect of over 30% in size
Details: S16 rat Schwann cells, PMP22 element FLuc, 24 h; series mostly up to 57.5 µM; activity change, negative = inhibition: at the top concentration
Text: Charcot-Marie-Tooth-Association [CMTA]
National Center for Advancing Translational Sciences [NCATS]
Charcot-Marie-Tooth (CMT) disease was first characterized by Jean-Martin Charcot and Pierre Marie in France and, independently, by Howard Henry Tooth in England in 1886. CMT is one of the most common inherited neurological diseases, affecting approximately 1 in 2,500 Americans. […] The most prevalent type of CMT is known as CMT1A and caused by a duplication of the PMP22 gene which leads to over-expression of this protein. PMP22 is a glycosylated intrinsic membrane protein accounting for 2-5% of the myelin protein content, and its over-expression results in demyelination and subsequently axonal loss.
A pair of cellular transcription-based assays was developed in the S16 rat Schwann cell lines (Hai, M., et al., 2002) stably transfected with orthogonal reporters - firefly luciferase (Fluc) and beta-lactamase (beta-Lac) - whose expression is driven by an intronic regulatory element of the PMP22 gene (Jones, E.A., et al., 2011) to recapitulate endogenous expression of PMP22. The current assay employs Fluc to report on PMP22 expression. A comprehensive library of approved drugs, the NCGC Pharmaceutical Collection (Huang, R., et al., 2011), was screened in the cross-validating platform of the orthogonal reporter assays to identify drug modulators inhibitory towards PMP22 expression.
A set of counter-screens was devised to address non-specific activity of the library. An ATP-dependent CellTiter-Glo assay (developed by Promega Corp) was utilized to control cell viability. In addition, biochemical Fluc enzyme assay was performed to assess direct inhibition of the Fluc enzymatic activity.
Hai, M., Muja, N., DeVries, G.H., Quarles, R.H. and Patel, P.I. Comparative analysis of Schwann cell lines as model systems for myelin gene transcription studies. J Neurosci Res, 2002. 69(4): pp 497-508
Huang, R., Southall, N., Wang, Y., Yasgar A., Shinn P., Jadhav, A. , Nguyen, D.-T. and Austin, C.P., The NCGC pharmaceutical collection: a comprehensive resource of clinically approved drugs enabling repurposing and chemical genomics. Sci Transl Med, 2011. 3(80): p. 80ps16.
S16 Schwann cell PMP22 intronic element firefly luciferase assay
The FLuc-expressing S16 cells were seeded in white solid 1536-well plates at between 500-750 cells/4uL in DMEM medium containing 10% FBS, w/o phenol red. After overnight incubation at 37 degree Celsius/5% C02, 23 nL of compounds or DMSO were delivered to each well using a pin tool, followed by 24h-incubation at 37 degree Celsius/5% C02. Then 4 uL ONE-Glo luminescent substrate mix (Promega) was added to each well. Luminescence was measured on a ViewLux plate reader (Perkin Elmer). The % activity was determined by normalizing to the average readings of PTC124 (a positive control) - treated cells relative to DMSO-treated cells (0% Activity). The concentration-effect curves were then classified based on curve quality (r2), response magnitude and degree of measured activity.
Potency is read from the fitted curve at half-maximal effect.

**Q.** For `O=C(O)CCC(=O)c1ccc(-c2ccccc2)cc1`, which “activity change, negative = inhibition” value is on record?
**A.** 26.9% [at 25.7 µM] (inactive)

**Q.** With `O=C(Nc1ccc(O)cc1)c1ccccc1O` as the molecule, how does the “activity change, negative = inhibition” value read?
**A.** 91.8% (inactive)

**Q.** Which “activity change, negative = inhibition” value does the source give for `NCCN` here?
**A.** -2.69% (inactive)

**Q.** With `COc1cc(S(C)=O)ccc1-c1nc2ncccc2[nH]1` (stereo not given) as the molecule, how does the “activity change, negative = inhibition” value read?
**A.** 6.73% (inactive)

**Q.** Which “activity change, negative = inhibition” value does the source give for `Cc1ccccn1` here?
**A.** 4.21% (inactive)

**Q.** With `CN(Cc1ccccc1)Cc1ccccc1` as the molecule, how does the “activity change, negative = inhibition” value read?
**A.** -20.5% (inactive)

**Q.** With `C=CC(=O)O` as the molecule, how does the “activity change, negative = inhibition” value read?
**A.** 24.6% (inactive)

**Q.** With `CC(C)CCCCCCc1ccc(O)cc1` as the molecule, how does the “activity change, negative = inhibition” value read?
**A.** 13.2% (inactive)

**Q.** For `NC(=S)NS(=O)(=O)c1ccc(N)cc1`, which “activity change, negative = inhibition” value is on record?
**A.** 11.1% (inactive)

**Q.** For `Cc1nc(NS(=O)(=O)c2ccc(N)cc2)nc(C)c1Br`, which “activity change, negative = inhibition” value is on record?
**A.** -8.6% (inactive)

**Q.** Which “activity change, negative = inhibition” value does the source give for `COc1ccc(/C=C/C(=O)O)cc1` here?
**A.** -29.2% (inactive)

**Q.** Which “activity change, negative = inhibition” value does the source give for `CCCCCCCCCCCC(=O)N(CCO)CCO` here?
**A.** 35.8% (inactive)

**Q.** Which “activity change, negative = inhibition” value does the source give for `CCCCCCCCCCCCOCCCN` here?
**A.** -29.5% (inactive)

**Q.** With `CC(CCc1ccc(O)cc1)NCC(O)c1ccc(O)cc1` (stereo not given) as the molecule, how does the Potency read?
**A.** 2.03 µM (active)

**Q.** With `O=P(O)(O)O` as the molecule, how does the “activity change, negative = inhibition” value read?
**A.** 5.48% (inactive)

**Q.** With `O=C1CCC(c2ccccc2)(C2CCN(Cc3ccccc3)CC2)C(=O)N1` (stereo not given) as the molecule, how does the “activity change, negative = inhibition” value read?
**A.** -10.5% (inactive)

**Q.** Which “activity change, negative = inhibition” value does the source give for `O=C(O)COc1ccccc1/C=N/NC(=O)c1ccncc1` here?
**A.** -15.7% (inactive)

**Q.** Which Potency does the source give for `C=C1C(CCl)(CCl)C2(Cl)C(Cl)C(Cl)C1(Cl)C2(Cl)Cl` (stereo not given) here?
**A.** 36.1 µM (active)

**Q.** For `O.O.O.O.O.O.O.O=S(=O)([O-])[O-].[Co+2]`, which “activity change, negative = inhibition” value is on record?
**A.** 9.5% (inactive)

**Q.** With `O=C1N=C2SCCN2C(=O)C1Cc1ccc(Cl)cc1` (stereo not given) as the molecule, how does the “activity change, negative = inhibition” value read?
**A.** 10.2% (inactive)

**Q.** Which “activity change, negative = inhibition” value does the source give for `O=C1c2ccccc2C(=O)C1c1ccc(Cl)cc1` here?
**A.** 3.87% (inactive)

**Q.** For `c1ccc2c(c1)OCC(CN1CCCCC1)O2` (stereo not given), which “activity change, negative = inhibition” value is on record?
**A.** 2.47% (inactive)

**Q.** Which “activity change, negative = inhibition” value does the source give for `OCCCNc1ccccc1` here?
**A.** 11.8% (inactive)

**Q.** Which “activity change, negative = inhibition” value does the source give for `CC(C)(Oc1ccc(C2CCCc3ccccc32)cc1)C(=O)O` (stereo not given) here?
**A.** -14.6% (inactive)

**Q.** With `NC(=O)[C@H]1O[C@@H](O)[C@H](O)[C@@H](O)[C@@H]1O` as the molecule, how does the “activity change, negative = inhibition” value read?
**A.** 23% (inactive)

**Q.** For `CCCCCCCCCCCCCCCCCC(=O)OC[C@@H](O)[C@H]1OC[C@H](O)[C@H]1O`, which “activity change, negative = inhibition” value is on record?
**A.** -24.1% (inactive)

**Q.** For `CC[C@H]1OC(=O)[C@H](C)[C@@H](O[C@H]2C[C@@](C)(OC)[C@@H](O)[C@H](C)O2)[C@H](C)[C@@H](O[C@@H]2O[C@H](C)C[C@H](N(C)C)[C@H]2O)[C@](C)(O)C[C@@H](C)CN(C)[C@H](C)[C@@H](O)[C@]1(C)O`, which “activity change, negative = inhibition” value is on record?
**A.** 16.5% (inactive)

**Q.** With `OC/C=C/c1ccccc1` as the molecule, how does the “activity change, negative = inhibition” value read?
**A.** -3.85% (inactive)

**Q.** Which “activity change, negative = inhibition” value does the source give for `O=P(O)(O)OC[C@H](O)CO` here?
**A.** -5.49% (inactive)

**Q.** With `OC[C@H]1O[C@@H]2O[C@H]3[C@H](O)[C@@H](O)[C@@H](O[C@H]4[C@H](O)[C@@H](O)[C@@H](O[C@H]5[C@H](O)[C@@H](O)[C@@H](O[C@H]6[C@H](O)[C@@H](O)[C@@H](O[C@H]7[C@H](O)[C@@H](O)[C@@H](O[C@H]1[C@H](O)[C@H]2O)O[C@@H]7CO)O[C@@H]6CO)O[C@@H]5CO)O[C@@H]4CO)O[C@@H]3CO` as the molecule, how does the “activity change, negative = inhibition” value read?
**A.** 4.14% (inactive)

**Q.** For `COc1ccc(/C=C/C(=O)OCCC(C)C)cc1`, which “activity change, negative = inhibition” value is on record?
**A.** 140% (inactive)

**Q.** For `Cc1cccc(C)c1NC(=O)NC1=CCCN1C`, which “activity change, negative = inhibition” value is on record?
**A.** 15.4% (inactive)

**Q.** For `CCCCCCCCCCCCCCCCCC(=O)OCC(C)O` (stereo not given), which “activity change, negative = inhibition” value is on record?
**A.** 19.1% (inactive)

**Q.** Which “activity change, negative = inhibition” value does the source give for `COc1ccc(/C=N/NC(=O)c2ccncc2)c(C(=O)O)c1OC` here?
**A.** -14.3% (inactive)

**Q.** Which “activity change, negative = inhibition” value does the source give for `OCC(O)CO` here?
**A.** 9.41% (inactive)

**Q.** For `O=C(c1cc2ccccc2o1)N1CCN(Cc2ccccc2)CC1`, which “activity change, negative = inhibition” value is on record?
**A.** 62% (inactive)

**Q.** Which “activity change, negative = inhibition” value does the source give for `O=P(O)(O)CP(=O)(O)O` here?
**A.** 3.66% (inactive)

**Q.** With `COC1=C(OC)C(=O)C(C/C=C(\C)CC/C=C(\C)CC/C=C(\C)CC/C=C(\C)CC/C=C(\C)CC/C=C(\C)CC/C=C(\C)CC/C=C(\C)CC/C=C(\C)CCC=C(C)C)=C(C)C1=O` as the molecule, how does the Potency read?
**A.** 0.642 µM (active)

**Q.** With `CCOC(=O)C1=C(COCCN)NC(C)=C(C(=O)OC)C1c1ccccc1Cl` (stereo not given) as the molecule, how does the “activity change, negative = inhibition” value read?
**A.** -10.2% (inactive)

**Q.** Which “activity change, negative = inhibition” value does the source give for `FC(F)(F)C(F)(F)C(F)(F)C(F)(F)C(F)(F)F` here?
**A.** 5.06% (inactive)
